Measured values from PubChem BioAssay AID1376 (SRMLSC, 2008).
In all, about 220,000 compounds went through this assay and about 530 (0.24%) were called active. This is one part of a sample in which actives are shown more often than they occur. No stated cut-off is given here; in the data, active means inhibition above about 13%; inconclusive means no clear call, values can overlap the other calls; inactive means below that. Measured potencies and affinities stand elsewhere.

molecular target: Bifunctional protein GlmU (Mycobacterium tuberculosis (strain ATCC 25618 / H37Rv)) (UniProt P9WMN3); experiment: inhibition of mycobacterial GlmU enzyme – biochemical, glucosamine-1-phosphate acetyltransferase (AID 1376);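 further: 0% = complete reaction with vehicle and 100% = reaction without substrate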; conditions: M. tuberculosis GlmU acetyltransferase enzyme assay; stronger effect = higher value;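 tested at 30 µM in the primary screen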
Sequence (P9WMN3 whole entry, looked up): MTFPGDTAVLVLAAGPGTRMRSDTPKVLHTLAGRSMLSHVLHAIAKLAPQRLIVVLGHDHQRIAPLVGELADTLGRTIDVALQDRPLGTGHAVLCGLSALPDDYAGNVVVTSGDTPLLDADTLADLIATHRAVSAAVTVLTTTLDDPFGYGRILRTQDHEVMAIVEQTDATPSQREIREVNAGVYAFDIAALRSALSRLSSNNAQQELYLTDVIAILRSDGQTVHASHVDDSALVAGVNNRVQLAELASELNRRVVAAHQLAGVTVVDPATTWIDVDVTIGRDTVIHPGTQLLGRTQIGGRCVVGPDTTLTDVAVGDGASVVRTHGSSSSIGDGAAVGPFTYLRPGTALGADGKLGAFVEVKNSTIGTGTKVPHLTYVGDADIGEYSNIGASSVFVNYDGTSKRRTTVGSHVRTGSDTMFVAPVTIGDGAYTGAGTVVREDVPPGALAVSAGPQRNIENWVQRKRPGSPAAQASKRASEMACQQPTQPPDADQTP

Row | SMILES | inhibition
1 | O=c1oc2ccccc2c(Nc2cccc(O)c2)c1[N+](=O)[O-] | 1.89% (inactive)
2 | O=c1oc2cc(O)c(Cl)cc2c2ccccc12 | 2.71% (inactive)
3 | Cn1c(=O)c2c(nc(SCC(=O)NC34CC5CC(CC(C5)C3)C4)n2C)n(C)c1=O | -0.07% (inactive)
4 | Cc1ccc(NC(=O)CN2C(=O)N/C(=C/c3cc(C)n(-c4cccc(C(=O)O)c4)c3C)C2=O)cc1 | 14.9% (active)
5 | Cc1ccccc1-n1c(SCC(=O)N2CCC(C(=O)O)CC2)nnc1-c1ccncc1 | 1.39% (inactive)
6 | CC(NC(=O)CSC(=S)N(C)C)C12CC3CC(CC(C3)C1)C2 (configuration not stated) | 2.22% (inactive)
7 | OCCNc1nc(Nc2ccccc2Cl)nc(N2CCCC2)n1 | 2.46% (inactive)
8 | Nc1ccc2nc3c(=O)n(C4CCCCC4)c(=O)[nH]c3nc2c1 | -0.52% (inactive)
9 | CCS(=O)(=O)Nc1ccc(-c2nc3cccnc3s2)cc1 | 0.1% (inactive)
10 | O=C(NCC1(N2CCCCC2)CCCCC1)c1ccc(S(=O)(=O)N2CCCC2)cc1 | 7.41% (inactive)
11 | Cn1nc(C(F)(F)F)c2cc(C(=O)O)sc21 | 0.57% (inactive)
12 | O=c1[nH]c(/C=C\c2cccs2)nc(O)c1[N+](=O)[O-] | 2.4% (inactive)
13 | O=C(Nc1ccc2nc(-c3ccco3)c(-c3ccco3)nc2c1)N1CCCCCC1 | 14.8% (active)
14 | CCCOP(=O)(c1ccccc1)c1ccccc1 | 0.12% (inactive)
15 | O=C(/C=C/c1ccccc1)c1c(O)n(CCc2ccccc2)c(=O)[nH]c1=O | 1.89% (inactive)
16 | CCC(=O)OCCNc1cc(Sc2nccn2C)c2nonc2c1[N+](=O)[O-] | 12.7% (inactive)
17 | COCCCNC(=O)C1CCN(C(=O)c2cc3sccc3n2Cc2ccc(F)cc2)CC1 | 1.5% (inactive)
18 | Cc1cc(C)c2nc(SCCc3ccccc3)nc(C)c2c1 | 6.08% (inactive)
19 | O=C(c1ccc([N+](=O)[O-])cc1[N+](=O)[O-])N1CCCC1 | 2.34% (inactive)
20 | O=C(C(=S)N1CCOCC1)c1c[nH]c2ccccc12 | -1.14% (inactive)
21 | CCOC(=O)c1c(C2CC2)csc1NC(=O)COC(=O)c1cnc(Cl)c(Cl)c1 | 4.42% (inactive)

Row | SMILES | inhibition
22 | CSC1=NCCN1C(=O)c1c(-c2ccccc2Cl)noc1C | -1.36% (inactive)
23 | O=S(=O)(Nc1ccc(N2CCCCC2)cc1)c1ccc(F)c(F)c1 | 1.08% (inactive)
24 | O=C(/C=C/c1ccc(O)c(O)c1)OCCc1ccccc1 | -2.12% (inactive)
25 | CCc1cccc(CC)c1NC(=O)COC(=O)c1ccccc1-c1nc2ccccc2s1 | -1.43% (inactive)
26 | CN1C(=O)/C(=C/c2coc3ccc(O)cc3c2=O)SC1=S | 2.74% (inactive)
27 | Cc1cc(N=NC(=O)c2ccccc2)ccc1O | 1.4% (inactive)
28 | CN1CCN(C2=C(Cl)C(=O)N(Cc3ccccc3)C2=O)CC1 | -1.86% (inactive)
29 | O=C1NC(Cc2c[nH]c3ccccc23)C(=O)N1Cc1ccc(CN2C(=O)NC(Cc3c[nH]c4ccccc34)C2=O)cc1 (configuration not stated) | 3.5% (inactive)
30 | COc1ccc(NCN2C(=O)CCC2=O)cc1 | 13.4% (active)
31 | Nc1nc(CN2CCN(C(c3ccccc3)c3ccccc3)CC2)nc(Nc2ccccc2)n1 | -2.82% (inactive)
32 | C=CCN1C(=NC(=O)CCC(=O)O)SC2CS(=O)(=O)CC21 (configuration not stated) | 0.93% (inactive)
33 | O=Cc1ccc(-c2cccc(C(=O)O)c2)o1 | 3.12% (inactive)
34 | CCOc1ccccc1Cn1c(=O)sc2ccccc21 | -0.39% (inactive)
35 | CCOc1ccc(NC(=O)CSc2n[nH]c(N)n2)c([N+](=O)[O-])c1 | 0.6% (inactive)
36 | NC(=O)Nc1cccc2ccccc12 | 14.6% (active)
37 | O=C(Nc1ccccc1)c1ccc2snnc2c1 | -0.53% (inactive)
38 | Cc1ccc(-c2ccccc2)n1-c1cccc(C(=O)O)c1 | 5.34% (inactive)
39 | COc1ccc(CN2C(=O)/C(=C/c3ccc(-c4ccc(Cl)c(C(=O)O)c4)o3)SC2=S)cc1 | 9.33% (inactive)
40 | Nc1ccccc1NC1=CC(=O)CC(c2ccccc2)C1 (configuration not stated) | 2.07% (inactive)
41 | COC(=O)/C(C(C)=O)=C(/C=C/C=C/N(C)C)N(C)C | 6.24% (inactive)
42 | CC(=O)c1c(C)[nH]c(C(=O)COC(=O)CCCOc2ccccc2)c1C | 7.27% (inactive)

Row | SMILES | inhibition
43 | Cc1ccc(C(=O)O)cc1-c1ccc(C=C2C(=O)c3ccccc3C2=O)o1 | 11.7% (inactive)
44 | Cc1ccc(N(CC(=O)NCCSCc2ccco2)S(=O)(=O)c2ccc(C)cc2)cc1 | -1.27% (inactive)
45 | C/C=C(/C)C(=O)Nc1cccc(C2=NOC3(C2)C[C@H](C(N)=O)N(C(=O)COc2ccc(Cl)cc2)C3)c1 (some centres not stated) | -3.89% (inactive)
46 | OC(CNCc1ccc2c(c1)OCO2)COc1ccc(F)cc1 (configuration not stated) | -6.96% (inactive)
47 | Cc1ccccc1/C=N/NC(=O)Cc1ccc(Cl)cc1 | 0.8% (inactive)
48 | COc1cc(C(=O)N2CCCC(c3nc(-c4cccs4)no3)C2)cc(OC)c1OC (configuration not stated) | 2.49% (inactive)
49 | N#Cc1cccc(N=c2ssnc2Cl)c1 | -3.05% (inactive)
50 | O=C1Nc2ccccc2/C1=N/N=C/c1cccc(O)c1 | 0.15% (inactive)
51 | CN1C(=O)S/C(=C/c2cccn2-c2cccc(C(=O)O)c2)C1=O | -3.46% (inactive)
52 | COc1ccc(OCc2ccc(C(=O)O)cc2)cc1 | -5.61% (inactive)
53 | O=c1c2ccccc2nc(N2CCCC2)n1-c1ccc(Cl)cc1 | 3.51% (inactive)
54 | CC(C)Oc1ccc(C2NC(=O)NC2=O)cc1 (configuration not stated) | 14.6% (active)
55 | CCCS(=O)(=O)N1CCC(C(=O)NCCCOC(C)C)CC1 | -1.86% (inactive)
56 | COc1cccc(OCC(Cn2cnc3ccccc32)OC(C)=O)c1 (configuration not stated) | -0.44% (inactive)
57 | O=C(CSc1nc2ccccc2[nH]1)Nc1ccccc1N1CCOCC1 | 2.16% (inactive)
58 | Cc1cc(/C=c2/sc3nc4ccccc4n3c2=O)c(C)n1-c1ccccn1 | 6.87% (inactive)
59 | Cn1cc(/C=N/NC(=O)c2cc3cc(Br)ccc3o2)c2ccccc21 | -2.19% (inactive)
60 | CCOC(=O)C1=C(c2ccccc2)NC(SCC(=O)NC2CCCCC2)=C(C#N)C1c1ccco1 (configuration not stated) | 2.37% (inactive)
61 | CN1CCN(c2nc3ccccc3c(=O)n2-c2ccccc2)CC1 | 2.07% (inactive)
62 | C=CCN(CC=C)Cc1c(O)ccc2c1oc(=O)c1ccccc12 | -2.23% (inactive)
